Compound activity deposited in PubChem by several laboratories.
ANO1 activ: activates or potentiates the mouse TMEM16A chloride channel | B-score at 10 µM | 0.3% of 340,000 active | Q8BHY3 | HEK293 TMEM16A/YFP-H148Q/I152L, iodide quench fluorescence; stronger effect = lower value;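 active = fluorescence-ratio B-score plate-corrected deviation score at least 3 library SD below zero, with starting fluorescence score within 5 deviations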;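 note: channel opened by trigger with iodide after compound preincubation; score built on the fluorescence ratio of max minus min over baseline; more negative score means more quench and so TMEM16A activation or potentiation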
ANO1 block: inhibitors of mouse TMEM16A calcium-activated chloride channel. Q8BHY3. HEK293 TMEM16A/YFP iodide influx fluorescence, ionomycin. normalized B-score (activity score, 25-100; higher = stronger inhibition) at 10 µM. 1.2% of 310,000 active. AID 588511;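 active = ratio plate-corrected score three or more library SD toward inhibition, starting fluorescence score within five deviations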;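 note: score derived from kinetic fluorescence span divided by baseline fluorescence per well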
GRK2 inh: inhibitors of human GRK2 displacing RNA aptamer. 0.59% of 330,000 active. AID 488847. P25098. bead flow cytometry, FAM-aptamer displacement from GRK2. inhibition of aptamer binding, % at 10 µM;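 active = inhibition of aptamer binding above 40%, roughly 3 SD of noise, on plates passing a quality check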;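 note: median bead fluorescence of bound FAM aptamer so fluorescent compounds give negative values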
Target sequence (P25098 whole entry, looked up): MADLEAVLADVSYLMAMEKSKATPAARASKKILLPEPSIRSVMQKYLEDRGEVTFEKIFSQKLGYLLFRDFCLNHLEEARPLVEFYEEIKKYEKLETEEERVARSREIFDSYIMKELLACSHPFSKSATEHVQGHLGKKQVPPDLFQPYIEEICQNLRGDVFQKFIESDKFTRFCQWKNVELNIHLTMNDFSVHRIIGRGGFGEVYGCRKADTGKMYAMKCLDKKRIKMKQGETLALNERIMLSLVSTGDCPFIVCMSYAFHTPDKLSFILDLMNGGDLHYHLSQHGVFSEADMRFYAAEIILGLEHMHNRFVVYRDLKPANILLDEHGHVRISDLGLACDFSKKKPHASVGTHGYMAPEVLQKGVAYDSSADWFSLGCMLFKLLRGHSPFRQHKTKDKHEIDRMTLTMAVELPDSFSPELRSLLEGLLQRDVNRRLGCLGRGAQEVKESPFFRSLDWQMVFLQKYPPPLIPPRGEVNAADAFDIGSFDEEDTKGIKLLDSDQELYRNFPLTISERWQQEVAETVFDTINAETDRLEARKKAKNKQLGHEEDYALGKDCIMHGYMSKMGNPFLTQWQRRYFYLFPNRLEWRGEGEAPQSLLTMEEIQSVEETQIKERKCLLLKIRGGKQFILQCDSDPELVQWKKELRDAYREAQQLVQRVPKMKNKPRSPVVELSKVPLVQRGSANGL
TLR9-MyD88 inh: blocks human TLR9 binding to MyD88. inhibition, % at 4.98 µM. CHO BLA complementation TLR9-MyD88, CCF4 FRET ratio. Q9NR96+Q99836. AID 504734. 0.21% of 340,000 active;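 active = inhibition above the mean over all tested compounds plus 3 SD, cut at about 21% in these data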;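 note: 0% = DMSO only wells and 100% = clavulanate BLA inhibitor control wells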
TLR4 MyD88 comp: inhibitors of human TLR4-MyD88 binding | inhibition, % at 8.4 µM | HeLa CL3-4 TLR4/MyD88 BLA complementation, FRET ratio | 0.18% of 200,000 active; in the data active = inhibition above about 25%;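 note: 0% = vehicle and 100% = reference inhibitor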
NOD2 RIPK2 PPI: inhibitors of human NOD2-RIPK2 interaction; O43353; CHO BLA complementation NOD2-RIPK2, CCF4 ratio; inhibition, % at 4.98 µM; 0.38% of 360,000 active; AID 624267; in the data active = inhibition above about 21%;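 note: 0% = vehicle only and 100% = reference blocker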
Active calls of the source: *. Hits are enriched below; roughly 2.2% of the tested compounds scored in any of these assays.

CCCOC(=O)c1ccc(Oc2c(-c3ccc(O)cc3O)n[nH]c2C)cc1 was read as ANO1 activ inactive, ANO1 block 25*, GRK2 inh 6, TLR9-MyD88 inh 0, TLR4 MyD88 comp -1 and NOD2 RIPK2 PPI 0.
For O=C(O)c1cc(O)c2c(c1)[C@@H]([C@H]1c3cc(C(=O)O)cc(O)c3C(=O)c3c(O[C@@H]4O[C@H](CO)[C@@H](O)[C@H](O)[C@H]4O)cccc31)c1cccc(O[C@@H]3O[C@H](CO)[C@@H](O)[C@H](O)[C@H]3O)c1C2=O the results were GRK2 inh 100*.
Screening COC(=O)c1ccc(NC(=O)CCS(=O)(=O)c2ccc(C)cc2)cc1 returned ANO1 activ inactive, ANO1 block inactive, GRK2 inh 0, TLR9-MyD88 inh 3 and NOD2 RIPK2 PPI -5.
O=C(NC1CCCC1)C1c2ccccc2OCC(=O)N1C1CC1 (stereo unspecified) was read as NOD2 RIPK2 PPI -8.
`Cc1nc(C(F)(F)F)ccc1C(=O)N1CCCC(C)(C(=O)O)C1` (stereo unspecified) gave NOD2 RIPK2 PPI -18.
For Cc1cc(C)c(C#N)c(SCc2ccccc2F)n1 the results were ANO1 activ inactive, ANO1 block 25*, GRK2 inh 1, TLR9-MyD88 inh 7, TLR4 MyD88 comp -7 and NOD2 RIPK2 PPI 0.
Screening Cc1cccc(NC(=O)COc2ccc(/C=N\n3cnnc3)cc2)c1 returned ANO1 activ inactive, ANO1 block inactive, GRK2 inh 43*, TLR9-MyD88 inh -7, TLR4 MyD88 comp 1 and NOD2 RIPK2 PPI 6.
Screening O=C(NCc1ccc(F)cc1)c1cccc2c1C(=O)c1ccc(N3CCC(Cc4ccccc4)CC3)cc1S2(=O)=O returned ANO1 activ inactive, GRK2 inh 0, TLR9-MyD88 inh 14 and NOD2 RIPK2 PPI 12.
Screening Cc1cccc(/C=C2\Oc3cc(OS(C)(=O)=O)ccc3C2=O)c1 returned ANO1 activ inactive, ANO1 block inactive, GRK2 inh 0, TLR9-MyD88 inh -8, TLR4 MyD88 comp 5 and NOD2 RIPK2 PPI -6.
`CCc1nc2c(OCc3ccc(Cl)cc3Cl)cccn2c1N(C)C(=O)CC(C)C` gave NOD2 RIPK2 PPI 4.
Screening Cc1cc(C)cc(C(O)c2ncc(-c3ccccc3Cl)[nH]2)c1 (stereo unspecified) returned NOD2 RIPK2 PPI -5.
`O=C(NCC1CCCO1)c1cccc(S(=O)(=O)Nc2ccc(F)cc2)c1` (stereo unspecified) gave ANO1 activ inactive, GRK2 inh 0, TLR9-MyD88 inh -10 and NOD2 RIPK2 PPI -3.
Screening CS(=O)(=O)Nc1ccccc1C(=O)Nc1cc(Cl)cc(Cl)c1 returned ANO1 activ inactive, ANO1 block inactive, GRK2 inh 99*, TLR9-MyD88 inh -3, TLR4 MyD88 comp 11 and NOD2 RIPK2 PPI -9.
`O=Cc1[nH]c2ccccc2c1N(C(=O)CCl)c1ccc([N+](=O)[O-])cc1` gave ANO1 activ inactive, ANO1 block 25*, GRK2 inh 3, TLR9-MyD88 inh -2 and NOD2 RIPK2 PPI -4.
COCCn1c(C)cc(C(=O)CSc2nc(C)c(C)c(C)n2)c1C was read as ANO1 activ inactive, ANO1 block inactive, GRK2 inh 0, TLR9-MyD88 inh 0, TLR4 MyD88 comp -2 and NOD2 RIPK2 PPI -6.
O=C(NC(=S)Nc1ccccc1)c1cncc(C#Cc2ccccc2)c1 was read as ANO1 activ inactive, ANO1 block inactive, GRK2 inh 0, TLR9-MyD88 inh -5 and NOD2 RIPK2 PPI 5.
CCOC(=O)C(CC)c1cc2n(c(=O)c1C#N)CCC21OCCO1 (stereo unspecified) was read as NOD2 RIPK2 PPI 1.
For CCN1CCN(C(=O)C(Cc2ccccc2)NC(=O)c2ccc(Cl)c(S(=O)(=O)N(C)C)c2)CC1 (stereo unspecified) the results were ANO1 activ -46*, GRK2 inh 0, TLR9-MyD88 inh -4 and NOD2 RIPK2 PPI -2.
`O=C(COC(=O)c1ccccc1NS(=O)(=O)c1ccc(Cl)cc1)NCc1ccccc1` gave ANO1 activ inactive, ANO1 block 100*, GRK2 inh 5, TLR9-MyD88 inh 7, TLR4 MyD88 comp -1 and NOD2 RIPK2 PPI 2.
Screening COc1ccc(C(=O)Nc2cccc(-c3ccc(N4CCOCC4)nn3)c2)cc1OC returned ANO1 activ inactive, ANO1 block inactive, GRK2 inh 5, TLR9-MyD88 inh 1 and NOD2 RIPK2 PPI 0.
For O=C(N/N=C/c1sc(N2CCOCC2)nc1-c1ccccc1)c1ccccc1O the results were ANO1 activ inactive, ANO1 block 100*, GRK2 inh 2, TLR9-MyD88 inh 0, TLR4 MyD88 comp -2 and NOD2 RIPK2 PPI 6.
Screening CCn1cc(C(=O)N[C@@H](CCSC)C(=O)NCCCN2CCOCC2)c(=O)c2cc3c(cc21)OCO3 returned ANO1 activ inactive, ANO1 block inactive, GRK2 inh 0, TLR9-MyD88 inh -18 and NOD2 RIPK2 PPI 6.
Screening O=C(Nc1ccc(F)cc1)c1ccc(CSc2ccccc2)o1 returned ANO1 activ inactive, ANO1 block inactive, GRK2 inh 5, TLR9-MyD88 inh -4, TLR4 MyD88 comp 11 and NOD2 RIPK2 PPI -7.
`Cc1ccc(S(=O)(=O)N2[C@@H](c3ccc(Cl)cc3)C(C(=O)O)=CC[C@H]2c2ccc(C(C)C)cc2)cc1` gave ANO1 activ inactive, ANO1 block 100*, GRK2 inh 0, TLR9-MyD88 inh -6 and NOD2 RIPK2 PPI -8.
Cc1ccc(S(=O)(=O)N2CCC(=O)N(C(COCc3cccc(Cl)c3)Cc3ccccc3)CC2)cc1 (stereo unspecified) was read as ANO1 activ -11*, ANO1 block inactive, TLR9-MyD88 inh -6, TLR4 MyD88 comp -5 and NOD2 RIPK2 PPI -12.
For Cc1cc(C(=O)OCC(=O)NC2CCCC2)c2ccccc2n1 the results were ANO1 activ inactive, TLR9-MyD88 inh 2 and NOD2 RIPK2 PPI -7.
Cc1nnc(NC(=O)c2cc(-c3ccco3)nc3ccccc23)s1 was read as ANO1 activ inactive, ANO1 block inactive, GRK2 inh 91*, TLR9-MyD88 inh 5 and NOD2 RIPK2 PPI 5.
For COc1cccc(C(c2nnnn2C2CCCC2)N2CCN(C/C=C/c3ccccc3)CC2)c1OC (stereo unspecified) the results were NOD2 RIPK2 PPI -8.
Cc1ccc(S(=O)(=O)NC(=O)c2ccc(-c3ccc(-c4ccccc4)cc3)o2)c(C)c1 was read as ANO1 block 100*, GRK2 inh 5 and TLR4 MyD88 comp -2.
`COc1ccccc1C1CCN(Cc2cccc([N+](=O)[O-])c2)CC1` gave ANO1 activ inactive, ANO1 block inactive, GRK2 inh 0, TLR9-MyD88 inh 3 and NOD2 RIPK2 PPI 2.
